The text below walks through data of PubChem BioAssay.

Test [1] in a line: sensitizers of A549 cells to miR-34 induction, primary screen, imaging, A549 dox-inducible miR-34, nuclei and caspase counts (AID 1347080;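 active = compounds whose cell count with miR-34 switched on is under 0.7 times the count with it off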). The settings on record: A549 miR-34 inducible, Hoechst nuclei count, 48 h.
The nature of test [2]: survival rescue of mitochondrial mutant cells in low glucose, primary screen, MELAS cybrids, Rieske KO mouse fibroblasts, CellTiter-Glo (AID 1508586;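 active = mean z-score across replicates of 1.96 or higher in either the MELAS or the Rieske mutant cell line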;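 also: z relative to plate mean and SD of compound and empty wells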). In general terms: In ATP-based viability assays light output follows the ATP content of the culture.
The nature of test [3]: viability rescue of complex I mutant cybrids, primary screen, cell-based, galactose medium, ATP luminescence (AID 1645843;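 active = z-score of at least 1.8 in each of two replicates, scored against plate mean and spread of sample wells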;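 also: positive z means more ATP and so rescue of galactose-driven cybrid death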). To be noted: complex I mutant cybrid cells, 72 h, stronger effect = higher value.
A short description of test [4]: LFS_MB_P medulloblastoma growth inhibition, cell-based, chromothripsis tumors, cisplatin or BGB combos (AID 1671449).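 Also: cells exposed for 96 hours; 0% = vehicle DMSO and 100% = killing by high DMSO.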 To be noted: LFS_MB_P medulloblastoma cells.
The nature of test [5]: HDN33 neuroblastoma growth inhibition, cell-based, chromothripsis tumors, cisplatin or BGB combos (AID 1671450).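 Also: cells exposed to compound for four days; 0% = vehicle DMSO and 100% = cell killing by high DMSO.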 The settings on record: HDN33 neuroblastoma cells, stronger effect = higher value.
Test [6] is described as follows: ICB984 medulloblastoma cell growth inhibition, synergistic combos for chromothripsis tumors, cisplatin or BGB combos (AID 1671451; call rule not given here;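 also: cells exposed for 96 hours before readout; 0% = vehicle DMSO and 100% = killing by high DMSO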). To be noted: ICB984 medulloblastoma cells, drug combinations, stronger effect = higher value.
Test [7] in a line: LFS_MB_1R medulloblastoma cell growth inhibition, synergistic combos for chromothripsis tumors, cisplatin or BGB combos (AID 1671452).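 Also: cells exposed for 96 hours before readout.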 To be noted: LFS_MB_1R medulloblastoma cells, stronger effect = higher value.
A short description of test [8]: HTB85 osteosarcoma cell growth inhibition, synergistic combos for chromothripsis tumors, BGB or cisplatin IC20 combos (AID 1671453).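 Also: cells exposed for 96 hours before readout; 0% = vehicle DMSO and 100% = high DMSO killing control.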 The settings on record: HTB85 osteosarcoma cells, drug combinations, stronger effect = higher value.
The nature of test [9]: CRL2098 osteosarcoma cell growth inhibition, synergistic combos for chromothripsis tumors, BGB or cisplatin IC20 combos (AID 1671454).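 Also: cells exposed for 96 h before readout; 0% = vehicle DMSO and 100% = killing by high DMSO.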 To be noted: CRL2098 osteosarcoma cells, drug combinations, stronger effect = higher value.
The nature of test [10]: HD-MB03 medulloblastoma cell growth inhibition, synergistic combos for chromothripsis tumors, BGB or cisplatin IC20 combos (AID 1671455; in the data active = inhibition above about 83%;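 also: 0% = vehicle DMSO and 100% = high DMSO as cytotoxic control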). The settings on record: HD-MB03 medulloblastoma cells, stronger effect = higher value.
Test [11] is described as follows: UWB1.289 ovarian carcinoma cell growth inhibition, synergistic combos for chromothripsis tumors, BGB or cisplatin combos (AID 1671456).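 Also: cells exposed to compound for four days; 0% = vehicle DMSO and 100% = killing by high DMSO.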 To be noted: UWB1.289 ovarian carcinoma cells, stronger effect = higher value.
Test [12] is described as follows: LFS_MB_2R medulloblastoma cell growth inhibition, synergistic combos for chromothripsis tumors, cisplatin combos (AID 1671457).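 Also: cells exposed to compound for four days before readout.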 The settings on record: LFS_MB_2R medulloblastoma cells, stronger effect = higher value.
Test [13] is described as follows: MDA-MB-436 breast carcinoma cell growth inhibition, synergistic combos for chromothripsis tumors, BGB or cisplatin combos (AID 1671458; call rule not given here;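 also: cells exposed for 96 hours; 0% = vehicle DMSO and 100% = killing by high DMSO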). To be noted: MDA-MB-436 breast carcinoma growth inhibition, drug combinations, stronger effect = higher value.
A short description of test [14]: UWB1.289_BRCA1 ovarian cancer growth, cell-based, BGB or cisplatin combinations (AID 1671459). The settings on record: UWB1.289 BRCA1 ovarian carcinoma, drug combinations, stronger effect = higher value.
Test [15] in a line: human astrocyte viability loss, single and combined drugs, cytotoxicity control for chromothriptic childhood tumor combination screen, cell-based, BGB or cisplatin IC20 combos (AID 1671460).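 Also: cells exposed to compounds for 96 hours before viability readout; 0% = vehicle and 100% = killing control.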 To be noted: Human astrocytes, drug combinations, stronger effect = higher value.
A short description of test [16]: growth inhibition of BT084 medulloblastoma cells, cell-based, ICGC_MB145, cisplatin and BGB IC40 combos (AID 1671461).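 Also: cells exposed to drugs for 96 hours; 0% = vehicle DMSO and 100% = high DMSO full killing control.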 The settings on record: drug combinations, stronger effect = higher value.
A short description of test [17]: growth inhibition of RCMB18 medulloblastoma cells, cell-based, cisplatin and BGB IC40 combos (AID 1671462).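 Also: cells exposed to compound for four days.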 The settings on record: stronger effect = higher value.
Test [18] in a line: growth inhibition of CRL1545 osteosarcoma cells, cell-based, cisplatin and BGB IC20 combos (AID 1671464).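 Also: cells exposed to compound for 96 hours before readout; 0% = vehicle DMSO and 100% = high DMSO killing control.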 The settings on record: stronger effect = higher value.
Where [19] appears, read: stronger effect = lower value, cell number ratio, induced over uninduced.
Where [20] appears, read: measured here: relative caspase fold change +Dox/-Dox.
The mark [21] stands for this setting: measured here: total cells with miR-34 induction, stronger effect = lower value.
Where [22] appears, read: measured here: total cells without miR-34 induction.
[23] abbreviates: MELAS cybrid survival, CellTiter-Glo 48 h, stronger effect = higher value.
Setting [24] is: Rieske KO mouse fibroblast survival, CellTiter-Glo 72 h.
Setting [25] is: measured here: combination with BGB IC40, at 0.05 µM.
Setting [26] is: measured here: with BGB IC20 combination, at 0.5 µM.
[27] abbreviates: measured here: with cisplatin IC20 combination, at 0.5 µM.
Where [28] appears, read: measured here: combination with cisplatin, at 0.5 µM.
Where [29] appears, read: measured here: combination with cisplatin, at 5 µM.

Molecules are shown by their SMILES. Where “and” joins values, the source holds several entries; their conditions need not be identical. Identical values can stand only once. Calls of active or inactive are those of the source. Rule as the data show it, unless noted: active = inhibition above about 80%; inactive = the rest.

As to `Cc1nsc(NC(=O)N2CCC(C(O)CC(C)C)CC2)n1` (stereo not given), the fold change was 0.832 (inactive) in test [1] (setting [19]) and 2.21 in test [1] (setting [20]). The cell count in test [1] (setting [21]) is 6540; in test [1] (setting [22]), 7860. Further, the z-score in test [2] (setting [23]) was 0.507 (inactive); in test [2] (setting [24]), -0.186; in test [3], -0.63 (inactive).
`O=C(Nc1ccccc1)c1ccn[nH]1`: the fold change in [1] (setting [19]) is 0.856 (inactive); in test [1] (setting [20]) it was 0.232. In addition, the cell count worked out at 7620 in [1] (setting [21]) and 8910 in test [1] (setting [22]). Further, the z-score is -0.292 (inactive) in test [2] (setting [23]), 0.207 in test [2] (setting [24]) and 0.49 (inactive) in test [3].
For the molecule `C=CCn1cc(-c2nc3c([nH]2)c(-c2cccnc2)nn3C)c(C)n1`, the fold change is 0.874 (inactive) in test [1] (setting [19]) and 0.787 in [1] (setting [20]). Besides, the cell count in test [1] (setting [21]) came to 8680; in [1] (setting [22]), 9940. In addition, the z-score in test [2] (setting [23]) was -1.29; in test [2] (setting [24]), 2.45; in test [3] it was -0.47 (inactive).
With `O=S(=O)(O)CCN1CCOCC1`, the figures for the fold change in test [1] (setting [19]) and in test [1] (setting [20]) were 0.906 (inactive) and 0.601, respectively. Besides, the cell count in [1] (setting [21]) was 8760; in [1] (setting [22]), 9670. Also, the values for the z-score in [2] (setting [23]), in test [2] (setting [24]) and in test [3] were -0.907 (inactive), -0.75 and 0.715 (inactive), respectively.
As for `Cc1cn(C2C=CC(CO)O2)c(=O)[nH]c1=O` (stereo not given), the fold change was 0.962 (inactive) and 0.935 (inactive) in test [1] (setting [19]); 1.05 and 0.911 in test [1] (setting [20]). The cell count in test [1] (setting [21]) was 8970 and 7330; in test [1] (setting [22]), 9320 and 7840. For the same molecule, the z-score in test [2] (setting [23]) is -0.48 (inactive); in test [2] (setting [24]), 0.518; in test [3], 0.42 (inactive). Also, the inhibition (in general, the relative decrease from the control value, in per cent) in test [4] (at 0.5 µM, stronger effect = higher value) is -20.9% (inactive); in [4] (measured here: combination with BGB IC20, at 0.005 µM) it was -5.29%; in test [4] (measured here: combination with BGB IC40, at 0.005 µM) it was -35%; in [4] (setting [25]) it was -15.2%; in [4] (measured here: combination with cisplatin, at 0.5 µM, stronger effect = higher value) it was -28.2%; in [4] (measured here: combination with cisplatin, at 5 µM, stronger effect = higher value), -24.4%. For the same molecule, the inhibition in test [5] (BGB combo, at 5 µM) is -42.2%; in [5] (at 0.5 µM), -34.4% (inactive); in [5] (cisplatin combo, at 5 µM), -46.6%; in [5] (setting [26]), -50.9%; in test [5] (setting [27]), -24.2%; in [5] (single agent, at 5 µM), -41%. Besides, the inhibition was -4.4% in test [6] (BGB IC20 combo, at 0.005 µM); -46.7% in test [6] (BGB IC40 combo, at 0.005 µM); -3.74% in [6] (BGB IC40 combo, at 0.05 µM); -26.7% (inactive) in [6] (at 0.5 µM); -6.64% in test [6] (cisplatin combo, at 0.05 µM); -35.4% in test [6] (cisplatin combo, at 0.5 µM). Besides, the inhibition was -36.2% in [6] (cisplatin combo, at 5 µM); -29.8% in [6] (measured here: 5 uM single agent, at 5 µM); -29.1% (inactive) in [7] (at 0.5 µM); -18.5% in [7] (setting [25]); -42.3% in [7] (setting [28]); -74.7% in test [7] (setting [29]). For the same molecule, the inhibition in test [8] (at 0.5 µM) was -32.3% (inactive); in [8] (measured here: with BGB IC20, at 0.5 µM) it was -52.5%; in [8] (measured here: with BGB IC20, at 5 µM) it was -73.7%; in test [8] (measured here: with cisplatin IC20, at 0.5 µM) it was -25.1%; in test [8] (measured here: with cisplatin IC20, at 5 µM), -14.5%; in test [8] (single agent, at 5 µM) it was 6.05%. Moreover, the inhibition in test [9] (at 0.5 µM) is -98.7% (inactive); in test [9] (measured here: combination with BGB at IC20, at 0.5 µM) it was -91.8%; in test [9] (measured here: combination with cisplatin at IC20, at 0.5 µM), -105%; in test [10] (at 0.5 µM) it was -18.8% (inactive); in test [10] (measured here: combo with BGB at IC20, at 0.5 µM), -15.9%; in test [10] (measured here: combo with cisplatin at IC20, at 0.5 µM), -28%. Besides, the inhibition was -10.5% (inactive) in test [11] (at 0.5 µM); -4.7% in [11] (measured here: inhibition with BGB combination, at 0.05 µM); -16.8% in test [11] (measured here: inhibition with cisplatin combination, at 0.05 µM); -12.5% (inactive) in test [12] (at 0.5 µM); -17.8% in test [12] (setting [28]); -34.1% in test [12] (setting [29]). The inhibition is -24% (inactive) in test [13] (at 0.5 µM); -19.7% in [13] (measured here: BGB combination, at 0.5 µM); -23.5% in [13] (measured here: BGB combination, at 5 µM); -37.6% in test [13] (measured here: cisplatin combination, at 0.5 µM); -21% in test [13] (measured here: cisplatin combination, at 5 µM); -25.5% in test [14] (BGB combination, concentration series, at 5 µM). Moreover, the inhibition in test [14] (at 0.5 µM) was -15.9% (inactive); in test [14] (cisplatin combination, concentration series, at 5 µM), -8.88%; in test [15] (at 0.5 µM), -7.19% (inactive); in [15] (measured here: combo with BGB IC20, at 0.5 µM), -8.45%; in test [15] (measured here: combo with cisplatin IC20, at 0.5 µM) it was -23.8%; in test [16] (at 0.5 µM) it was -17.7% (inactive). Further, the inhibition in test [16] (cisplatin combination, at 0.5 µM) is -7.07%; in test [16] (cisplatin combination, at 5 µM), -5.39%; in [16] (measured here: BGB IC40 combination 0.05 uM, at 0.05 µM), -19.6%; in [16] (single agent, at 5 µM), -14%; in test [17] (at 0.5 µM), -28.5% (inactive); in test [17] (cisplatin combo, at 5 µM) it was -44.1%. Further, the inhibition was -19.7% in test [17] (measured here: BGB IC40 combination, at 0.05 µM); -44.8% in test [17] (setting [28]); -28.1% in [17] (single agent, at 5 µM); -40.6% (inactive) in [18] (at 0.5 µM); -40.6% in test [18] (setting [26]); -43.7% in test [18] (setting [27]). Besides, the inhibition in test [18] (single agent, at 0.05 µM) is -24.2%; in test [18] (single agent, at 5 µM), -21.8%.
For `Cc1ccc(NC(=O)NCCSCc2ccc(CN(C)C)o2)cc1Cl`, the values for the fold change in test [1] (setting [19]) and in test [1] (setting [20]) were 0.882 (inactive) and 0.585, respectively. Besides, the cell count in [1] (setting [21]) amounted to 6630; in test [1] (setting [22]), 7520. For the same molecule, the z-score in [2] (setting [23]) is 0.133 (inactive); in [2] (setting [24]) it was -0.401; in test [3], -1.04 (inactive).
